Laboratory results published in PubChem BioAssay (NCATS).
A number with no mark means an inactive call. Results filed as inconclusive are left out. The source made the active and inactive calls. Calls follow the shape of the dose curve; as a rule, active = well fitted curve in the direction sought with a large enough effect; inconclusive = small, poorly fitted or top-dose-only effect, or another doubt; inactive = no such curve, though single readings can be large; an effect the other way counts as inactive or inconclusive.

Assay: Cell Viability - LYMP1-003 - Assay at 24 hr (AID 963);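 as to viability change, negative = cytotoxic: plate controls were DMSO only for no effect and tetraoctylammonium bromide positive control for full effect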
Conditions: LYMP1-003 lymphoblastoid cell viability; series mostly up to 92.2 µM; viability change, negative = cytotoxic: at the top concentration
Summary of the method: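 CellTiter-Glo luminescence (intracellular ATP) read after 24 hr, 37 C compound exposure of 2500 LYMP1-003 human lymphoblastoid cells/well in complete medium; qHTS concentration series; AC50 via standard Hill equation.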
Potency is read from the fitted curve at half-maximal effect.

Row | SMILES | Potency | viability change, negative = cytotoxic [%]
1 | O=C(O)COc1ccc(Cl)cc1Cl | inactive | –
2 | c1ccc(N=Nc2ccccc2)cc1 | – | -0.467
3 | CCOCN(C(=O)CCl)c1c(C)cccc1CC | – | -26.5
4 | CNC(=O)O/N=C/C(C)(C)SC | – | 6.54
5 | CCNc1nc(Cl)nc(NC(C)C)n1 | – | -1.21
6 | C=CCc1ccc(OC)cc1 | – | -0.894
7 | ClC1=C(Cl)C2(Cl)C3C4CC(C5OC45)C3C1(Cl)C2(Cl)Cl (stereo not drawn) | 25.1 µM (active) | –
8 | ClC(Cl)=C(c1ccc(Cl)cc1)c1ccc(Cl)cc1 | inactive | –
9 | CCc1cccc(CC)c1N(COC)C(=O)CCl | – | -12.9
10 | C/C=C/c1ccc2c(c1)OCO2 | – | 7.82
11 | C=CCc1ccc2c(c1)OCO2 | – | 0.511
12 | COP(=S)(OC)Oc1ccc([N+](=O)[O-])cc1 | – | 0.68

Assay: Cell Viability - LYMP1-003 - Assay at 40 hr (AID 964); also: nearly all actives have a fitted effect of over 60% in size; as to activity change, negative = cytotoxic: % is scaled to controls: 0 for no effect and ±100 for the full control effect
Conditions: LYMP1-003 lymphoblastoid viability; series mostly up to 92.2 µM; activity change, negative = cytotoxic: at the top concentration
Summary of the method: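 LYMP1-003 lymphoblastoid cells, 2500/well; 5 hr preincubation, 40 hr compound exposure, 37 C; CellTiter-Glo 30 min RT; luminescence; Hill-fit AC50. Positive control tetraoctylammonium bromide.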

Row | SMILES | Potency | activity change, negative = cytotoxic [%]
13 | O=C(O)COc1ccc(Cl)cc1Cl | inactive | –
14 | O=S1OCC2C(CO1)C1(Cl)C(Cl)=C(Cl)C2(Cl)C1(Cl)Cl (stereo not drawn) | 39.8 µM (active) | –
15 | c1ccc(N=Nc2ccccc2)cc1 | – | -3.85
16 | CCOCN(C(=O)CCl)c1c(C)cccc1CC | 50.1 µM (active) | –
17 | CNC(=O)O/N=C/C(C)(C)SC | – | 0.771
18 | CCNc1nc(Cl)nc(NC(C)C)n1 | – | -13.9
19 | C=CCc1ccc(OC)cc1 | – | -3.68
20 | ClC1=C(Cl)C2(Cl)C3C4CC(C5OC45)C3C1(Cl)C2(Cl)Cl (stereo not drawn) | 10 µM (active) | –
21 | ClC(Cl)=C(c1ccc(Cl)cc1)c1ccc(Cl)cc1 | inactive | –
22 | C/C=C/c1ccc2c(c1)OCO2 | – | -11.8
23 | C=CCc1ccc2c(c1)OCO2 | – | 3.71
24 | COP(=S)(OC)Oc1ccc([N+](=O)[O-])cc1 | – | -9.38

Assay: Cell Viability - LYMP2-003 (AID 965);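 also: cells exposed to compounds for 24 h before reading; nearly all actives have a fitted effect of over 50% in size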;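 as to activity change, negative = cytotoxicity: 0% = DMSO only and full effect = 92 µM tetraoctylammonium bromide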
Conditions: LYMP2-003 lymphoblastoid cell viability; series mostly up to 92.2 µM; activity change, negative = cytotoxicity: at the top concentration
Summary of the method: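 Human lymphoblastoid cells (2500/well) were pre-incubated 5 hr at 37 C, then exposed to compounds over a concentration range for 24 hr at 37 C. Intracellular ATP was read by CellTiter-Glo luminescence; AC50 came from Hill-equation fits.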

Row | SMILES | Potency | activity change, negative = cytotoxicity [%]
25 | O=C(O)COc1ccc(Cl)cc1Cl | inactive | –
26 | ClC1=C(Cl)C2(Cl)C3C4C=CC(C4)C3C1(Cl)C2(Cl)Cl (stereo not drawn) | 31.6 µM (active) | –
27 | c1ccc(N=Nc2ccccc2)cc1 | – | 8.54
28 | CCOCN(C(=O)CCl)c1c(C)cccc1CC | 50.1 µM (active) | –
29 | CNC(=O)O/N=C/C(C)(C)SC | – | 3.07
30 | CCNc1nc(Cl)nc(NC(C)C)n1 | – | 4.35
31 | C=CCc1ccc(OC)cc1 | – | 3.12
32 | ClC1=C(Cl)C2(Cl)C3C(Cl)C=CC3C1(Cl)C2(Cl)Cl (stereo not drawn) | 39.8 µM (active) | –
33 | ClC1=C(Cl)C2(Cl)C3C4CC(C5OC45)C3C1(Cl)C2(Cl)Cl (stereo not drawn) | 25.1 µM (active) | –
34 | ClC(Cl)=C(c1ccc(Cl)cc1)c1ccc(Cl)cc1 | inactive | –
35 | C/C=C/c1ccc2c(c1)OCO2 | – | 14.1
36 | C=CCc1ccc2c(c1)OCO2 | – | 15.9
37 | COP(=S)(OC)Oc1ccc([N+](=O)[O-])cc1 | – | 19.9

Assay: Cell Viability - LYMP2-004 (AID 966); also: nearly all actives have a fitted effect of over 65% in size;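 as to activity change, negative = cytotoxicity: plate controls were DMSO only for no effect and tetraoctylammonium bromide control for full effect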
Conditions: LYMP2-004 lymphoblastoid cell viability, qHTS; series mostly up to 92.2 µM; activity change, negative = cytotoxicity: at the top concentration
Summary of the method: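 Luminescent ATP read-out (CellTiter-Glo, 30 min RT) after 24 hr compound exposure at 37 C; 2500 lymphoblastoid cells/well, complete medium. Decrease in ATP = cytotoxicity; AC50 from standard Hill model.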

Row | SMILES | Potency | activity change, negative = cytotoxicity [%]
38 | O=C(O)COc1ccc(Cl)cc1Cl | inactive | –
39 | c1ccc(N=Nc2ccccc2)cc1 | – | 12.5
40 | CNC(=O)O/N=C/C(C)(C)SC | – | 11.5
41 | CCNc1nc(Cl)nc(NC(C)C)n1 | – | 1.89
42 | ClC1=C(Cl)C2(Cl)C3C4CC(C5OC45)C3C1(Cl)C2(Cl)Cl (stereo not drawn) | 20 µM (active) | –
43 | ClC(Cl)=C(c1ccc(Cl)cc1)c1ccc(Cl)cc1 | inactive | –
44 | C/C=C/c1ccc2c(c1)OCO2 | – | -15.8
45 | C=CCc1ccc2c(c1)OCO2 | – | 33.7

Assay: Cell Viability - LYMP2-005 (AID 967);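 as to activity change, negative = viability loss: plate controls were DMSO only for no effect and 92 µM tetraoctylammonium bromide control for full effect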
Conditions: LYMP2-005 lymphoblastoid cell viability; series mostly up to 92.2 µM; activity change, negative = viability loss: at the top concentration
Summary of the method: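 CellTiter-Glo luminescence (cellular ATP) read-out; LYMP2-005 lymphoblastoid cells, 2500/well, 5 h pre-incubation, then 24 h compound exposure at 37 C in complete medium. Tetraoctylammonium bromide positive control; AC50 by standard Hill fit.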

Row | SMILES | Potency | activity change, negative = viability loss [%]
46 | O=C(O)COc1ccc(Cl)cc1Cl | inactive | –
47 | c1ccc(N=Nc2ccccc2)cc1 | – | 9.72
48 | CNC(=O)O/N=C/C(C)(C)SC | – | 9.66
49 | CCNc1nc(Cl)nc(NC(C)C)n1 | – | 5.61
50 | C=CCc1ccc(OC)cc1 | – | -34.8
51 | ClC1=C(Cl)C2(Cl)C3C4CC(C5OC45)C3C1(Cl)C2(Cl)Cl (stereo not drawn) | 20 µM (active) | –
52 | ClC(Cl)=C(c1ccc(Cl)cc1)c1ccc(Cl)cc1 | inactive | –
53 | C/C=C/c1ccc2c(c1)OCO2 | – | 31.2
54 | C=CCc1ccc2c(c1)OCO2 | – | 14.2
55 | COP(=S)(OC)Oc1ccc([N+](=O)[O-])cc1 | – | -27.9

Assay: Cell Viability - LYMP2-009 (AID 968); also: nearly all actives have a fitted effect of over 55% in size;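 as to activity change, negative = viability loss: 0% = DMSO alone and the full-kill end = tetraoctylammonium bromide at 92 µM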
Conditions: LYMP2-009 lymphoblastoid cell viability; series mostly up to 92.2 µM; activity change, negative = viability loss: at the top concentration

Row | SMILES | Potency | activity change, negative = viability loss [%]
56 | O=C(O)COc1ccc(Cl)cc1Cl | inactive | –
57 | ClC1=C(Cl)C2(Cl)C3C4C=CC(C4)C3C1(Cl)C2(Cl)Cl (stereo not drawn) | – | -21.7
58 | O=S1OCC2C(CO1)C1(Cl)C(Cl)=C(Cl)C2(Cl)C1(Cl)Cl (stereo not drawn) | – | -23.5
59 | c1ccc(N=Nc2ccccc2)cc1 | – | -24
60 | CCNc1nc(Cl)nc(NC(C)C)n1 | – | -10.3
61 | C=CCc1ccc(OC)cc1 | – | 4.42
62 | ClC1=C(Cl)C2(Cl)C3C(Cl)C=CC3C1(Cl)C2(Cl)Cl (stereo not drawn) | – | -20.8
63 | ClC(Cl)=C(c1ccc(Cl)cc1)c1ccc(Cl)cc1 | inactive | –
64 | CCc1cccc(CC)c1N(COC)C(=O)CCl | 50.1 µM (active) | –
65 | C/C=C/c1ccc2c(c1)OCO2 | – | -7.05
66 | C=CCc1ccc2c(c1)OCO2 | – | -7.62
67 | COP(=S)(OC)Oc1ccc([N+](=O)[O-])cc1 | – | 0.271

Assay: Cell Viability - LYMP2-011 (AID 969); also: nearly all actives have a fitted effect of over 60% in size;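 as to viability change, negative = cytotoxic: 0% = DMSO only and full inhibition = 92 µM tetraoctylammonium bromide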
Conditions: LYMP2-011 lymphoblastoid cells viability; series mostly up to 92.2 µM; viability change, negative = cytotoxic: at the top concentration
Summary of the method: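 Luminescent ATP read-out (CellTiter-Glo, 30 min RT) after 24 hr compound exposure at 37 C in human lymphoblastoid cells, 2500 cells/well. Decreasing ATP indicates cytotoxicity; AC50 from standard Hill fit.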

Row | SMILES | Potency | viability change, negative = cytotoxic [%]
68 | O=C(O)COc1ccc(Cl)cc1Cl | inactive | –
69 | O=S1OCC2C(CO1)C1(Cl)C(Cl)=C(Cl)C2(Cl)C1(Cl)Cl (stereo not drawn) | – | -29.3
70 | CCOCN(C(=O)CCl)c1c(C)cccc1CC | 50.1 µM (active) | –
71 | CNC(=O)O/N=C/C(C)(C)SC | – | 0.524
72 | CCNc1nc(Cl)nc(NC(C)C)n1 | – | 3.53
73 | C=CCc1ccc(OC)cc1 | – | 2.25
74 | ClC1=C(Cl)C2(Cl)C3C4CC(C5OC45)C3C1(Cl)C2(Cl)Cl (stereo not drawn) | 39.8 µM (active) | –
75 | ClC(Cl)=C(c1ccc(Cl)cc1)c1ccc(Cl)cc1 | inactive | –
76 | C/C=C/c1ccc2c(c1)OCO2 | – | -5.72
77 | C=CCc1ccc2c(c1)OCO2 | – | 1.87
78 | COP(=S)(OC)Oc1ccc([N+](=O)[O-])cc1 | – | 5.87
